{
  "source": "ChEMBL document CHEMBL1157539",
  "about": "“Thousands of chemical starting points for antimalarial lead identification” (Nature, 2010)",
  "data": [
    {"tested_on": "HepG2", "assay": "GSK_TCMDC: Percent inhibition of human HepG2 cell line. Test compounds present at 10uM.", "format": "functional", "units": {"Inhibition": "%"}, "values": [
      {"compound": "Clc1cc2c(Nc3ccc(Oc4ccccc4)cc3)ccnc2cc1-c1ccc(CNCCN2CCOCC2)o1", "Inhibition": 0},
      {"compound": "COc1cc(C(=O)NC2CC(C)(C)N(C)C(C)(C)C2)ccc1-c1cc2cc(Cl)c(Cl)cc2[nH]1", "Inhibition": 65},
      {"compound": "CCc1cn(CCOC)c2ccc(C(=O)N[C@@H](Cc3ccccc3)[C@H](O)CNC(C)(C)CCCC(C)C)cc12.O=CO", "Inhibition": 35},
      {"compound": "O=C(/C=C/c1ccc(Cl)c(Cl)c1)NCCCCCN1CCC(CCNC(=O)/C=C/c2ccccc2F)CC1", "Inhibition": 47},
      {"compound": "COc1ccc(NC(=O)C2c3ccccc3C(=O)N(C3CCCC3)C2c2cccs2)c(OC)c1", "note": "(stereo not given)", "Inhibition": 3},
      {"compound": "Cc1ccc2[nH]ncc2c1N(CC1CCCCC1)c1ccnc(Nc2ccc(OCC(O)CN3CC=CCC3)cc2)n1.O=CO", "note": "(stereo not given)", "Inhibition": 29},
      {"compound": "CNC(=N)c1ccc(NC(=O)Nc2ccc(C(=N)NC)cc2)cc1.Cl", "Inhibition": 0},
      {"compound": "Cc1ccc(CNc2cc(C(F)(F)F)nc(-c3ccc(S(C)(=O)=O)cc3)n2)cc1", "Inhibition": 2},
      {"compound": "CN1CCN(Cc2ccc(-c3cc4nccc(Nc5ccc(Oc6ccccc6)cc5)c4cc3Cl)o2)CC1", "Inhibition": 3},
      {"compound": "OCc1ccc2nc3c(cc2c1)-c1cccc2cccc-3c12", "Inhibition": 16},
      {"compound": "O=C(NC1CC1)c1ccc(N2CCC(COc3cccc(F)c3)CC2)nc1", "Inhibition": 0},
      {"compound": "O=C(/C=C/c1ccc(Cl)c(Cl)c1)NC1CCC(CN2CCC(c3cc4ccccc4[nH]3)CC2)CC1", "note": "(stereo not given)", "Inhibition": 19},
      {"compound": "Cc1cccc2nc(-c3cccc(-c4cccc(CNCC5CCCO5)c4)c3)[nH]c12.O=C(O)C(F)(F)F", "note": "(stereo not given)", "Inhibition": 26},
      {"compound": "Fc1ccc(-c2nc(NCc3cccc(C(F)(F)F)c3)nn2-c2cccc(C(F)(F)F)c2)cc1C(F)(F)F", "Inhibition": 2},
      {"compound": "Fc1ccc(Nc2ccnc3cc(I)ccc23)c(Cl)c1", "Inhibition": 35},
      {"compound": "O=C(/C=C/c1ccc(Cl)c(Cl)c1)NCCCCCN1CCC(NC(=O)Nc2cccc(Cl)c2Cl)CC1", "Inhibition": 99},
      {"compound": "CCOC(=O)c1ccc(COc2ccc(C)nc2)cc1", "Inhibition": 14},
      {"compound": "O=C(NC1CC1)c1ccc(Cn2c(SCc3cccc([N+](=O)[O-])c3)nc3ccccc3c2=O)cc1", "Inhibition": 12},
      {"compound": "O=C(c1ccc(Cl)cc1Cl)N1CCCC(C(F)(F)F)C1", "note": "(stereo not given)", "Inhibition": 6},
      {"compound": "CC(C)CCN1CCCN(Cc2cccc(NC(=O)c3ccc(Cl)c(Cl)c3)c2)CC1.O=C(O)C(F)(F)F", "Inhibition": 35},
      {"compound": "Br.CCOC(=O)c1c(CNc2ccncc2)n(C)c2cc(Br)c(OC(C)=O)cc12", "Inhibition": 0},
      {"compound": "O=C(/C=C/c1ccccc1Cl)Nc1ccc(Br)c(OCCN2CCN(CCN3CCOCC3)CC2)c1.O=C(O)C(=O)O", "Inhibition": 22},
      {"compound": "Cc1nc(-c2ccc(C#N)cc2)sc1C(=O)NCCCCN1CCC(c2ccc3c(c2OCCO)CCCC3)CC1.Cl", "Inhibition": 14},
      {"compound": "Oc1ccc(CCNc2nc(NCc3ccccc3-c3ccc(C(F)(F)F)cc3)nc(N3CCNCC3)n2)cc1", "Inhibition": 17},
      {"compound": "Cc1cccn2c(=O)c3cc(C(=O)NC4CCCCC4)c(=N)n(CCCn4ccnc4)c3nc12", "Inhibition": 1}
    ]}
  ]
}
